Measured values reported in PubChem BioAssay.
Where “and” joins values, the source holds several entries; their conditions need not be identical. Identical values can stand only once. Calls of active or inactive are those of the source.

target: Albumin (Bos taurus) (UniProt P02769); assay: compounds binding labelled BSA control protein – biochemical, small-molecule microarray, Alexa647 label, 635/667 nm fluorescence, artefact control for SMM control protein annotation, profiling panel (AID 1118); conditions: BSA-A647 binding, fluorescence 635 nm, higher = more signal;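 further: score merges 667 nm emission intensity and signal-to-noise per printed compound spot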
Sequence (P02769 whole entry, looked up): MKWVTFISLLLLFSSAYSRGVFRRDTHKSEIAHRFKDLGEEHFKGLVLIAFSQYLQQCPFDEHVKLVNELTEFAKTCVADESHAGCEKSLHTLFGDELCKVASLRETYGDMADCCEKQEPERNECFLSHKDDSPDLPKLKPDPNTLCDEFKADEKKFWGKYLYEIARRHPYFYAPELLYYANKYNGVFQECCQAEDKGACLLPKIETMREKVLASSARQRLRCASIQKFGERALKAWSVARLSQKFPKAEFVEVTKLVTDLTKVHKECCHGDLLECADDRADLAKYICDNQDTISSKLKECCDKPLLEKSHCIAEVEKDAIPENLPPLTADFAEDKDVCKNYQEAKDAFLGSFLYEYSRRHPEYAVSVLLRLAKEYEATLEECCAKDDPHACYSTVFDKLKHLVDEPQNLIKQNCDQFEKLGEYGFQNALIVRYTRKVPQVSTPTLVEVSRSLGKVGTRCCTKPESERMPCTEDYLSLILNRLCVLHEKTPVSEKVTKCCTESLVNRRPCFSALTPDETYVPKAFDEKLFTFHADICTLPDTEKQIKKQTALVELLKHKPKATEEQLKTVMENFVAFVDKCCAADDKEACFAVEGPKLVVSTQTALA

SMILES	composite z-score
C=CCN(CCCCC)C(=O)C(c1cccs1)N(C(=O)/C=C\C(=O)O)c1ccc(CCO)cc1 (stereo unspecified)	0.516 and -0.0786
C[C@@H](c1ccccc1)N1C(=O)[C@H]2[C@H]3[C@H](O)[C@H](O)CC(=O)[C@@H]3CC[C@H]2C1=O	0.294
CO[C@H]1COC(=O)[C@H](C)NC(=O)CC=C[C@@H](C)[C@H](OC)COC(=O)CC=C[C@@H]1C	-0.956
CCOC(=O)C[C@H]1[C@H](OC(=O)c2ccccc2-c2ccccc2)[C@@H](NC(=O)c2ccccc2)c2cc(OCCCO)ccc2N1C(=O)c1ccc2ccccc2n1	0.369 and 0.645
C=CCN(C(=O)C1N(CCOCCO)C(=O)C2C(C(=O)O)C3C=CC21O3)C(C)(C)C (stereo unspecified)	0.106 and -0.502
CCCNC(=O)OC[C@H]1O[C@H](CCON=C(C)CCC(=O)OC[C@H]2O[C@H](C#Cc3ccccc3)C=C[C@@H]2Oc2ccc(C)cc2)C=C[C@@H]1Oc1ccc(OC)cc1	-0.22
CCOC(=O)c1ccc(NC(=O)O[C@H]2[C@H](OC(=O)Nc3ccccc3)[C@H](OC(=O)Nc3ccccc3)[C@@H](OC)O[C@@H]2CO)cc1	0.783 and 0.754
O=C1NC(=O)C2C1C=CC(C(O)c1ccc([N+](=O)[O-])cc1)N2Nc1ccc(Cl)cc1Cl (stereo unspecified)	0.933 and 0.732
CC(C)=NO[C@@H](C)c1cc(-c2c(C)cc(C)cc2C)no1	0.0075
CC(C)=NOCc1ccc(-c2cn([C@@H]3COC[C@H]3O)nn2)cc1	0.655
C=CC[C@@H](O)c1ccc(O)c2ccccc12	-0.0028 and -0.264
C[C@@H]1CC[C@@H](C(=O)O)N[C@H]1c1ccc(-c2ccco2)cc1	0.0852
COC(=O)c1c2oc(c1C(=O)OC)C(=O)N[C@@H](Cc1ccccc1)Cn1cc(nn1)C1(CCCCC1)NC(=O)N[C@H](CO)CC2	-0.14 and 0.517
C=C[C@@H](OC)[C@H](O)c1ccc(OC)c(O)c1	0.346 and 0.226
C=CCN(CCCCC)C(=O)C1N(CCCCCCO)C(=O)C2C(C(=O)O)C3C=CC21O3 (stereo unspecified)	-1.03 and 0.785
C=CCN(C(=O)C(c1cccs1)N(C(=O)/C=C\C(=O)O)C(C)(C)CO)C(C)(C)C (stereo unspecified)	0.649 and 0.333
Cc1ccc(S(=O)(=O)OC[C@@H]2CN3[C@@H](CC[C@@H](C)[C@@H]3c3ccc(Br)cc3)C(=O)O2)cc1	0.278 and 0.51
CC(C)[Si]1(C(C)C)OCc2cc(CCCc3cc4c(c(CCc5ccccc5)n3)[Si](C(C)C)(C(C)C)OC4)nc(CCc3ccccc3)c21	-1.72 and -0.26
C=CCN(Cc1ccccc1)C(=O)C1N(c2c(Cl)cccc2CO)C(=O)C2C(C(=O)O)C3C=CC21O3 (stereo unspecified)	-1.52 and -0.682
COc1ccc(-c2ccc3c(n2)CCCN3CC(O)CN2CCCc3nc(-c4ccc(Br)cc4)ccc32)cc1 (stereo unspecified)	0.479 and 0.259
COc1ccc(O[C@H]2C=C[C@@H](c3ccccc3)O[C@@H]2COC(=O)CCC(C)=NO[C@H](C)c2cn([C@H](CO)Cc3ccccc3)nn2)cc1	0.683 and 0.0567
C=CCN1C(=O)[C@]2(O[C@H](CCn3cc(CCO)nn3)[C@@H]([Si](C)(C)c3ccc(OC)cc3)[C@@H]2C)c2cc(N3C(=O)c4cccc5cccc3c45)ccc21	0.558 and 0.668
C=CCN(CCCCC)C(=O)C(c1cccs1)N(C(=O)/C=C\C(=O)O)c1c(Cl)cccc1CO (stereo unspecified)	-0.678 and -0.603
C=C[C@@H](OC)[C@H](O)c1ccc(O)c(F)c1	-0.131 and 0.529
C[N+](C)(C)CCCCNC(=O)[C@@H]1C[C@@H]2C(=O)N[C@@H](CCCC[N+](C)(C)C)C(=O)N2[C@@H]1c1cccc(OCCO)c1	-0.916 and -0.121
C=CC[C@@H](O)c1ccc(OCCO)cc1	-0.155 and -0.308
CCCNC(=O)OC[C@H]1O[C@H](CCON=C(C)CCN2CCc3nc(-c4ccccc4)c(-c4ccccc4)cc3C2)C=C[C@@H]1Oc1ccc(OC)cc1	0.216

tested on: not listed separately; assay: probe aXIP binding to arrayed compounds – biochemical, NeuroSMM set, 635/667 nm fluorescence, primary screen (AID 1119); conditions: small-molecule microarray, higher = more signal, called active from +8 up or from −8 down;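 further: probe is the protein aXip251-270 applied at 1 µg/mL to compound-printed slides; binding of probe to printed compounds measured as 667 nm fluorescence plus signal to noise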

SMILES	composite Z-score
C=C[C@@H](C)[C@H](O)c1ccc(O)c2ccccc12	0.342 (inactive) and 0.259 (inactive)
CCOC(=O)C[C@H]1[C@H](OC(=O)c2ccccc2-c2ccccc2)[C@@H](NC(=O)Cc2ccc(OC)cc2)c2cc(OCCCO)ccc2N1C(=O)c1ccc2ccccc2n1	-0.252 (inactive) and -0.128 (inactive)
COCn1c2ccccc2c2nnc(C(C)=O)nc21	-0.158 (inactive) and -0.123 (inactive)
C[C@@H](ON=C1[C@H]2CCn3c(=O)n(-c4ccccc4)c(=O)n3[C@H]2[C@H](O)[C@@H]2O[C@H]12)c1cn([C@H](CO)Cc2ccccc2)nn1	0.116 (inactive)
COC(=O)C1=C(C)N(Cc2ccccc2)[C@]23O[C@](C(=O)OC)(C(=O)N2[C@@H]1c1ccccc1)[C@H]1C(=O)N(C)C(=O)[C@H]13	-0.0443 (inactive) and 0.0886 (inactive)
C[C@@H]1CC[C@H]2C(=O)N3[C@@H](CC[C@@H](C)[C@@H]3c3ccc(-c4ccco4)cc3)C(=O)N2[C@H]1c1ccc(-c2ccco2)cc1	0.705 (inactive) and 1.24 (inactive)
CCOC(=O)NN=C1C[C@@H](O)[C@@H](O)[C@@H]2[C@@H]3C(=O)N(Cc4ccc5c(c4)OCO5)C(=O)[C@@H]3CC[C@@H]12	0.221 (inactive)
C=CCN(C(=O)C(c1cccs1)N(C(=O)/C=C\C(=O)O)c1ccc(CCO)cc1)c1ccc(OC)cc1 (stereo unspecified)	-0.16 (inactive) and -0.902 (inactive)
CC(CO)N1C(=O)[C@@H]2C3C(=O)OCCC=C[C@H]3OC23C=CCN(c2ccc(Cl)cc2)C(=O)[C@@H]13 (stereo partly specified)	-0.33 (inactive) and 0.551 (inactive)
C#CCN1C(/C=C/c2ccccc2)C(=O)OC[C@H]1c1ccccc1 (stereo partly specified)	-0.0965 (inactive) and 0.733 (inactive)
C[C@@H]1CN2[C@@H](CC[C@@H](C)[C@@H]2c2ccc(Br)cc2)C(=O)O1	-0.139 (inactive) and 0.204 (inactive)
C=CCN(C(=O)C(c1cccs1)N(CCOCCO)C(=O)/C=C\C(=O)O)c1ccc(OC)cc1 (stereo unspecified)	0.347 (inactive) and -0.659 (inactive)
C=CCN(CCCCC)C(=O)C(c1cccs1)N(C(=O)/C=C\C(=O)O)c1ccc(CCO)cc1 (stereo unspecified)	0.598 (inactive) and -0.378 (inactive)
C[C@@H](c1ccccc1)N1C(=O)[C@H]2[C@H]3[C@H](O)[C@H](O)CC(=O)[C@@H]3CC[C@H]2C1=O	0.28 (inactive)
CO[C@H]1COC(=O)[C@H](C)NC(=O)CC=C[C@@H](C)[C@H](OC)COC(=O)CC=C[C@@H]1C	0.536 (inactive)
CCOC(=O)C[C@H]1[C@H](OC(=O)c2ccccc2-c2ccccc2)[C@@H](NC(=O)c2ccccc2)c2cc(OCCCO)ccc2N1C(=O)c1ccc2ccccc2n1	0.095 (inactive) and 0.291 (inactive)
C=CCN(C(=O)C1N(CCOCCO)C(=O)C2C(C(=O)O)C3C=CC21O3)C(C)(C)C (stereo unspecified)	0.519 (inactive) and -0.158 (inactive)

SMILES	composite Z-score
CCCNC(=O)OC[C@H]1O[C@H](CCON=C(C)CCC(=O)OC[C@H]2O[C@H](C#Cc3ccccc3)C=C[C@@H]2Oc2ccc(C)cc2)C=C[C@@H]1Oc1ccc(OC)cc1	0.212 (inactive)
CCOC(=O)c1ccc(NC(=O)O[C@H]2[C@H](OC(=O)Nc3ccccc3)[C@H](OC(=O)Nc3ccccc3)[C@@H](OC)O[C@@H]2CO)cc1	1.13 (inactive) and 0.14 (inactive)
O=C1NC(=O)C2C1C=CC(C(O)c1ccc([N+](=O)[O-])cc1)N2Nc1ccc(Cl)cc1Cl (stereo unspecified)	-0.35 (inactive) and -0.195 (inactive)
CC(C)=NO[C@@H](C)c1cc(-c2c(C)cc(C)cc2C)no1	0.454 (inactive)
CC(C)=NOCc1ccc(-c2cn([C@@H]3COC[C@H]3O)nn2)cc1	0.43 (inactive)
C=CC[C@@H](O)c1ccc(O)c2ccccc12	1.21 (inactive) and -0.181 (inactive)
C[C@@H]1CC[C@@H](C(=O)O)N[C@H]1c1ccc(-c2ccco2)cc1	-0.122 (inactive)
COC(=O)c1c2oc(c1C(=O)OC)C(=O)N[C@@H](Cc1ccccc1)Cn1cc(nn1)C1(CCCCC1)NC(=O)N[C@H](CO)CC2	0.167 (inactive) and 0.77 (inactive)
C=C[C@@H](OC)[C@H](O)c1ccc(OC)c(O)c1	0.767 (inactive) and -1.19 (inactive)
C=CCN(CCCCC)C(=O)C1N(CCCCCCO)C(=O)C2C(C(=O)O)C3C=CC21O3 (stereo unspecified)	0.207 (inactive) and 0.382 (inactive)
C=CCN(C(=O)C(c1cccs1)N(C(=O)/C=C\C(=O)O)C(C)(C)CO)C(C)(C)C (stereo unspecified)	-1.12 (inactive) and 0.108 (inactive)
Cc1ccc(S(=O)(=O)OC[C@@H]2CN3[C@@H](CC[C@@H](C)[C@@H]3c3ccc(Br)cc3)C(=O)O2)cc1	-0.19 (inactive) and 0.177 (inactive)
CC(C)[Si]1(C(C)C)OCc2cc(CCCc3cc4c(c(CCc5ccccc5)n3)[Si](C(C)C)(C(C)C)OC4)nc(CCc3ccccc3)c21	-0.436 (inactive) and -0.38 (inactive)
C=CCN(Cc1ccccc1)C(=O)C1N(c2c(Cl)cccc2CO)C(=O)C2C(C(=O)O)C3C=CC21O3 (stereo unspecified)	-0.874 (inactive) and -0.317 (inactive)
COc1ccc(-c2ccc3c(n2)CCCN3CC(O)CN2CCCc3nc(-c4ccc(Br)cc4)ccc32)cc1 (stereo unspecified)	1.48 (inactive) and 2.85 (inactive)
COc1ccc(O[C@H]2C=C[C@@H](c3ccccc3)O[C@@H]2COC(=O)CCC(C)=NO[C@H](C)c2cn([C@H](CO)Cc3ccccc3)nn2)cc1	0.0335 (inactive) and 0.232 (inactive)
C=CCN1C(=O)[C@]2(O[C@H](CCn3cc(CCO)nn3)[C@@H]([Si](C)(C)c3ccc(OC)cc3)[C@@H]2C)c2cc(N3C(=O)c4cccc5cccc3c45)ccc21	0.729 (inactive) and 0.573 (inactive)
